The supplement of paper PMC10849652
About 7,900 targets were measured; listed, in parts, are those with a hit and a random draw of the rest. About 0.6% of all pairs of compound and target were hits. Values without a mark were called inactive.

Columns and labels:
Assay in all cases: log2 fold change, soluble protein after heating vs DMSO (PISA); higher = thermal stabilisation; K562 cells, 10 uM, 30 min; active = over 0.2 and 3.5 SD of the protein, either way, in both replicates (recomputed)
saracatinib = compound: CN1CCN(CCOc2cc(OC3CCOCC3)c3c(Nc4c(Cl)ccc5c4OCO5)ncnc3c2)CC1 [saracatinib]
Summary of the method: (§1)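 Values are thermal stability changes relative to control samples and are taken from duplicates. They are stated as log2 fold changes. Before quantification by TMTpro 16plex LC-MS/MS with equalised channel sums, K562 cells at 2×10^6 cells/mL were treated with 10 μM compound for 30 min, heated in aliquots for 3 min across 48°C-58°C, pooled, extracted in PBS with 0.5% NP-40 at 4°C, and centrifuged at 21,000xg for 90 min to give the soluble supernatant.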

sotrastaurin = compound: CN1CCN(c2nc(C3=C(c4c[nH]c5ccccc45)C(=O)NC3=O)c3ccccc3n2)CC1 [sotrastaurin]
Summary of the method: as §1

alvocidib = compound: CN1CC[C@H](c2c(O)cc(O)c3c(=O)cc(-c4ccccc4Cl)oc23)[C@H](O)C1 [alvocidib]
Summary of the method: as §1

Tubastatin A = compound: CN1CCc2c(c3ccccc3n2Cc2ccc(C(=O)NO)cc2)C1 [Tubastatin A]
Summary of the method: as §1

[1] = compound: CNC(=O)C1=CC=CC=C1NC2=NC(=NC=C2Cl)NC3=C(C=C(C=C3)N4CCOCC4)OC
Summary of the method: as §1

defactinib = compound: CNC(=O)c1ccc(Nc2ncc(C(F)(F)F)c(NCc3nccnc3N(C)S(C)(=O)=O)n2)cc1 [defactinib]
Summary of the method: as §1

rucaparib = compound: CNCc1ccc(-c2[nH]c3cc(F)cc4c3c2CCNC4=O)cc1 [rucaparib]
Summary of the method: as §1

[2] = compound: CNc1nc(-c2ccc3c(N)n[nH]c3c2)cc(N2C[C@@H](C(=O)NC3CCCCC3)CC[C@H]2C)n1
Summary of the method: as §1

encorafenib = compound: COC(=O)N[C@@H](C)CNc1nccc(-c2cn(C(C)C)nc2-c2cc(Cl)cc(NS(C)(=O)=O)c2F)n1 [encorafenib]
Summary of the method: as §1

[3] = compound: COC(=O)[C@H](CCSC)NC(=O)C1=C(C=C(C=C1)NC[C@H](CS)N)C2=CC=CC=C2
Summary of the method: as §1

UniProt P33240, sequence (P33240 whole entry, looked up): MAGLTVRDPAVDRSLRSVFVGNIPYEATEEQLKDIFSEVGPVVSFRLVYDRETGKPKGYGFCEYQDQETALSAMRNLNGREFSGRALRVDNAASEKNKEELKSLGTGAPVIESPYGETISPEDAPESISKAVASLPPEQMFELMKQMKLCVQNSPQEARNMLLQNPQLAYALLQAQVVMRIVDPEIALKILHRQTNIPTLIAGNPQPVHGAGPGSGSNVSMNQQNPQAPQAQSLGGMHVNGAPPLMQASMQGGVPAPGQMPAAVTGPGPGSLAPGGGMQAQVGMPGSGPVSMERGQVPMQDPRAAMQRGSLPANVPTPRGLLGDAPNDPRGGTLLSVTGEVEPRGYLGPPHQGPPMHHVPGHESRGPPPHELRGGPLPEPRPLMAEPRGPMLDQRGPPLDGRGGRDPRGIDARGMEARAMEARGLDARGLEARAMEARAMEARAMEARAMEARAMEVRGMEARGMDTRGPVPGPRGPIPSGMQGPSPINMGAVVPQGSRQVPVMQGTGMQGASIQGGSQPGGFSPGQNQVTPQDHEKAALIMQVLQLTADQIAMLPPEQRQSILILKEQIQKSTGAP
UniProt P19397, sequence (P19397 whole entry, looked up): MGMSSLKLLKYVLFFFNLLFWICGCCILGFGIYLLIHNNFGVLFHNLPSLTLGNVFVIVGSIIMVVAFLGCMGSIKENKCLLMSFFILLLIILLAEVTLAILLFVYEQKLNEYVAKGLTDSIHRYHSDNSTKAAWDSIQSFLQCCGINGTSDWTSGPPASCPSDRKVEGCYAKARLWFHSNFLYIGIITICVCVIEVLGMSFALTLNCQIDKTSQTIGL
UniProt Q5RI15, sequence (Q5RI15 whole entry, looked up): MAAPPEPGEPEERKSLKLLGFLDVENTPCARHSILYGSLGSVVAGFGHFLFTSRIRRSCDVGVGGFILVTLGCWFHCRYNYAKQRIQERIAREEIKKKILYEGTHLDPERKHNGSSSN
UniProt Q13111, sequence (Q13111 whole entry, looked up): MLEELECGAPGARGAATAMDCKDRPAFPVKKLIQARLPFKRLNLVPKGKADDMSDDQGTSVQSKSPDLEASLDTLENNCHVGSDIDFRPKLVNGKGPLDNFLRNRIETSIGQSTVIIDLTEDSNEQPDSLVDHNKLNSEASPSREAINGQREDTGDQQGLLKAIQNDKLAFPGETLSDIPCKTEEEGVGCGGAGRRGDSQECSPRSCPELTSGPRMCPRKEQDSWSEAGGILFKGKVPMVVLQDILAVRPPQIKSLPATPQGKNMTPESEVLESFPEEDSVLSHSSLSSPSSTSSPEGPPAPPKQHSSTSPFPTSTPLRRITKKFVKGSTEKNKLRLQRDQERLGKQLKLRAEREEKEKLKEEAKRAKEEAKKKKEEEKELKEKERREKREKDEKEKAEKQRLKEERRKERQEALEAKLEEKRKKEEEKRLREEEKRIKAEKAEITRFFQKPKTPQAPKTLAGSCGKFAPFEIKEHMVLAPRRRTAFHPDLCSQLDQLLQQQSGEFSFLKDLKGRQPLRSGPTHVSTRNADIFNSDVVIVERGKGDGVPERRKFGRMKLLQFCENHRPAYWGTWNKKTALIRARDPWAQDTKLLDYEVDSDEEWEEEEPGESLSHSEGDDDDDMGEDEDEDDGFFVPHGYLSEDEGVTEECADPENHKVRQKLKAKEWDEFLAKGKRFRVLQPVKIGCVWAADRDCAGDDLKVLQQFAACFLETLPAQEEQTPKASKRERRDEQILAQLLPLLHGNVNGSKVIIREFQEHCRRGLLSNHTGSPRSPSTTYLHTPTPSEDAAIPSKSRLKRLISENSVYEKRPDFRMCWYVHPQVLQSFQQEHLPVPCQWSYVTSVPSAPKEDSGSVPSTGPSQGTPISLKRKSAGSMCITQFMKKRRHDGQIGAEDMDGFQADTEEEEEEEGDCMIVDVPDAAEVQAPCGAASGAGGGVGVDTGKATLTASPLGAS
UniProt Q99653, sequence (Q99653 whole entry, looked up): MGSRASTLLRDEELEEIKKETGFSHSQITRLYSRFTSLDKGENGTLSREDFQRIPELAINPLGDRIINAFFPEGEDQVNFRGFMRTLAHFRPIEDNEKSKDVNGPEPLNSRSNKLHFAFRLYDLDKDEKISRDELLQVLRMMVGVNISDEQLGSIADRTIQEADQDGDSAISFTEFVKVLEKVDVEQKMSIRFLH
UniProt Q7L3B6, sequence (Q7L3B6 whole entry, looked up): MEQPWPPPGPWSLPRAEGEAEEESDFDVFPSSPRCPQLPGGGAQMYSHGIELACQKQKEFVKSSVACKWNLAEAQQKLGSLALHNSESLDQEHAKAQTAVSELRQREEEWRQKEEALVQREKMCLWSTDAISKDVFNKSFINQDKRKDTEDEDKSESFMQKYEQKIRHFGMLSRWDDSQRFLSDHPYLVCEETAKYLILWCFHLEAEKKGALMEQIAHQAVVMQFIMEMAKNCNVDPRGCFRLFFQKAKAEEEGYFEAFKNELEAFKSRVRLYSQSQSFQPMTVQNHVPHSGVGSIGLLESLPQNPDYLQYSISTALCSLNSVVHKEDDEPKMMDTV
UniProt Q96MX0, sequence (Q96MX0 whole entry, looked up): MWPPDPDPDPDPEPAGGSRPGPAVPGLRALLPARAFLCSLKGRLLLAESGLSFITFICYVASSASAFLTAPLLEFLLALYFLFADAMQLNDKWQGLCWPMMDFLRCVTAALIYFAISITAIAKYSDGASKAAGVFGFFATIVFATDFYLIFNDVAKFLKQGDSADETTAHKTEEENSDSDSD
UniProt Q00534, sequence (Q00534 whole entry, looked up): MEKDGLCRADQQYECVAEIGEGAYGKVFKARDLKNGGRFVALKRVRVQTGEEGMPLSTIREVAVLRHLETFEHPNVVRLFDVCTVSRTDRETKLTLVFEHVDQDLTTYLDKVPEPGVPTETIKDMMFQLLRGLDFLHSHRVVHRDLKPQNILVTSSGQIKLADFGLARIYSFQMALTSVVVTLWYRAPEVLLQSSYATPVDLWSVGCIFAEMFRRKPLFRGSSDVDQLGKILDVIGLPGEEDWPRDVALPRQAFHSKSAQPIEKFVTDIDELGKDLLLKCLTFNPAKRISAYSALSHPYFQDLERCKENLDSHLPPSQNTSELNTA
UniProt P0C0L4, sequence (P0C0L4 whole entry, looked up): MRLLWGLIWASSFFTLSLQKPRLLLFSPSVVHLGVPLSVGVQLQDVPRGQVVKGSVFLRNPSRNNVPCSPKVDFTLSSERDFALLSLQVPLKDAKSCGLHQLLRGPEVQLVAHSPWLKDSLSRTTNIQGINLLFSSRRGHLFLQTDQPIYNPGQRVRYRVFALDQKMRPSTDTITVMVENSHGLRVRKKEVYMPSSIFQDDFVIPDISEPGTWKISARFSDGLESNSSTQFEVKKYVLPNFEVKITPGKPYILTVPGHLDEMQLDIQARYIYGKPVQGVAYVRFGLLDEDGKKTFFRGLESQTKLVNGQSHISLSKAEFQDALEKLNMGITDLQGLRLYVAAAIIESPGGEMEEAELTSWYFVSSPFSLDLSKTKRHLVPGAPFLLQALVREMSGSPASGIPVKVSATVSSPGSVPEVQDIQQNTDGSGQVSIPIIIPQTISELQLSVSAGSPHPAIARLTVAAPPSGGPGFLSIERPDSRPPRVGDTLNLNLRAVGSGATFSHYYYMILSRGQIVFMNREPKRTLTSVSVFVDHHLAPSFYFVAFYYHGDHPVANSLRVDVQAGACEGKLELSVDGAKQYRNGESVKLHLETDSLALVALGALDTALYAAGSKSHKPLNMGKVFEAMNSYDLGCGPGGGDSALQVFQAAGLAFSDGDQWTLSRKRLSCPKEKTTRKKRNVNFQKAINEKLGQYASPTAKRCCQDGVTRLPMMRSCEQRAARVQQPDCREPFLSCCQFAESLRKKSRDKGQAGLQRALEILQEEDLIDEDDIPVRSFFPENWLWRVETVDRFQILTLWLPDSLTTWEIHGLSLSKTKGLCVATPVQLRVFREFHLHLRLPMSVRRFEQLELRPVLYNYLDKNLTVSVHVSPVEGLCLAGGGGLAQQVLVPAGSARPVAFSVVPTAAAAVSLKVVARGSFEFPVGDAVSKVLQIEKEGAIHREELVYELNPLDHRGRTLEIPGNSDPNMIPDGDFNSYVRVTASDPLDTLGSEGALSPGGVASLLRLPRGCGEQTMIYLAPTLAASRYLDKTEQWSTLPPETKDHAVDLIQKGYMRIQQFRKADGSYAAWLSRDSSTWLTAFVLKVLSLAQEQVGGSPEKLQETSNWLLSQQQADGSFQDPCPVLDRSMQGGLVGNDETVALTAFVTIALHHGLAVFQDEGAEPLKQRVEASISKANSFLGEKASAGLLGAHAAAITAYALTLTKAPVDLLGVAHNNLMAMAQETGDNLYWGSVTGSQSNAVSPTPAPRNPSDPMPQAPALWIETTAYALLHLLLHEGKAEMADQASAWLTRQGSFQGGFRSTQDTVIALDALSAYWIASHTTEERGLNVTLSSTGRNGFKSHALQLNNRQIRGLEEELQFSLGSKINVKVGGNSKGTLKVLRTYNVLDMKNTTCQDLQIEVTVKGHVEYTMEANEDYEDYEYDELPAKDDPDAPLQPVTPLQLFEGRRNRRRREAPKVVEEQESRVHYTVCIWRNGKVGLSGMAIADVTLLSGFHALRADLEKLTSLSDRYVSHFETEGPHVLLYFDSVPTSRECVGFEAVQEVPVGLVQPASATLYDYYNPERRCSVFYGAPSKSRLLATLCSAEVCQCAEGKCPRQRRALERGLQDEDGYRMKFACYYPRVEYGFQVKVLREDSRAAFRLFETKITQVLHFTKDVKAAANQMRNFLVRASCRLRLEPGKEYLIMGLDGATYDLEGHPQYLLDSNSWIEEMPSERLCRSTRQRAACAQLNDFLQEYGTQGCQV
UniProt Q86X83, sequence (Q86X83 whole entry, looked up): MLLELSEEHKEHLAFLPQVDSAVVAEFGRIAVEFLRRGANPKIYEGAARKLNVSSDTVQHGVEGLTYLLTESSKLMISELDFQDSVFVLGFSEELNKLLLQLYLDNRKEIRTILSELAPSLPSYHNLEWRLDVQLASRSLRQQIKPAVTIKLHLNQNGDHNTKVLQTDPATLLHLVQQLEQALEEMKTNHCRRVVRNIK
UniProt P24311, sequence (P24311 whole entry, looked up): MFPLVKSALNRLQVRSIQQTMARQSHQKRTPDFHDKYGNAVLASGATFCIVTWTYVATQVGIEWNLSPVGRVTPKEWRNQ

| Target | log2 fold change (saracatinib) | log2 fold change (sotrastaurin) | log2 fold change (alvocidib) | log2 fold change (Tubastatin A) | log2 fold change [1] | log2 fold change (defactinib) | log2 fold change (rucaparib) | log2 fold change [2] | log2 fold change (encorafenib) | log2 fold change [3] |
| --- | --- | --- | --- | --- | --- | --- | --- | --- | --- | --- |
| CCDC59 (UniProt Q9P031) | -0.222 | 0.023 | 0.267 | 0.127 | 0.007 | 0.309 | 0.029 | 0.05 | 0.026 | -0.015 |
| CLCN3 isoform 2 (UniProt P51790) | 0.104 | -0.002 | -0.079 | -0.06 | -0.018 | -0.009 | -0.002 | -0.015 | -0.027 | -0.014 |
| CDKN2AIP (UniProt Q9NXV6) | 0.057 | 0.023 | 0.018 | 0.013 | 0.052 | 0.055 | -0.055 | 0.033 | 0.02 | -0.029 |
| CLUH, A0A494C0R8 | -0.037 | -0.058 | -0.009 | -0.088 | 0.09 | -0.068 | 0.16 | 0.138 | 0.032 | 0.102 |
| CD53 (UniProt P19397) | -0.22 | 0.087 | -0.06 | 0.009 | -0.21 | -0.069 | -0.032 | 0.125 | -0.006 | 0.051 |
| CSTF2 (UniProt P33240) | -0.02 | 0.105 | 0.045 | -0.064 | -0.023 | 0.023 | 0.034 | -0.092 | -0.08 | -0.028 |
| COMMD2 (UniProt Q86X83) | -0.17 | 0.043 | -0.078 | 0.179 | 0.411 (active) | -0.088 | 0.034 | 0.039 | -0.005 | 0.012 |
| COX7B (UniProt P24311) | 0.174 | 0.058 | 0.026 | -0.087 | 0.059 | 0 | -0.02 | -0.049 | -0.036 | -0.073 |
| CSTF3 (UniProt Q12996) | 0.001 | 0.045 | 0.078 | -0.08 | 0.043 | 0.173 | 0.088 | -0.051 | -0.022 | 0.002 |
| CD151 (UniProt P48509) | 0.045 | 0.116 | -0.049 | -0.012 | 0.092 | -0.065 | -0.097 | 0.03 | 0.031 | 0.001 |
| CHAC2 (UniProt Q8WUX2) | -0.016 | -0.028 | -0.075 | -0.02 | -0.02 | -0.07 | 0.122 | -0.05 | 0.237 | 0.025 |
| COPS3 (UniProt Q9UNS2) | -0.016 | 0.02 | -0.019 | -0.025 | -0.021 | -0.023 | -0.037 | -0.013 | -0.003 | 0.033 |
| CRLS1 (UniProt Q9UJA2) | 0.144 | -0.282 | 0.02 | -0.079 | 0.043 | -0.088 | -0.088 | -0.052 | 0.004 | 0.067 |
| CHP1 (UniProt Q99653) | -0.09 | 0.068 | -0.046 | 0.041 | 0.085 | -0.006 | 0.068 | -0.219 | -0.016 | 0.021 |
| C4A (UniProt P0C0L4) | 0.108 | 0.268 | 0.052 | -0.039 | -0.021 | 0.072 | -0.075 | -0.188 | -0.047 | -0.039 |
| CMTR1 (UniProt Q8N1G2) | 0.009 | 0.018 | -0.053 | -0.052 | 0.045 | -0.026 | 0.003 | 0.099 | 0.06 | -0.091 |

| Target | log2 fold change (saracatinib) | log2 fold change (sotrastaurin) | log2 fold change (alvocidib) | log2 fold change (Tubastatin A) | log2 fold change [1] | log2 fold change (defactinib) | log2 fold change (rucaparib) | log2 fold change [2] | log2 fold change (encorafenib) | log2 fold change [3] |
| --- | --- | --- | --- | --- | --- | --- | --- | --- | --- | --- |
| CPQ (UniProt Q9Y646) | 0.039 | -0.012 | 0.045 | 0.02 | -0.049 | -0.035 | -0.042 | -0.031 | 0.008 | 0.006 |
| CDK6 (UniProt Q00534) | 0.002 | -0.005 | 0.01 | 0.022 | 0.016 | -0.029 | 0.065 | -0.02 | 0.011 | 0.004 |
| COA6 isoform 2 (UniProt Q5JTJ3) | 0.175 | 0.063 | 0.012 | 0.07 | 0.354 | -0.022 | -0.068 | 0.138 | -0.055 | 0.072 |
| CASP2 (UniProt P42575) | -0.1 | -0.048 | -0.084 | 0.082 | 0.037 | -0.08 | -0.006 | 0.053 | 0.133 | -0.005 |
| CMTM3 (UniProt Q96MX0) | -0.006 | -0.01 | -0.022 | -0.012 | -0.019 | -0.096 | 0.129 | -0.075 | -0.072 | 0.05 |
| COX20 isoform 2 (UniProt Q5RI15) | 0.005 | 0.008 | -0.025 | -0.062 | -0.028 | -0.017 | 0.044 | -0.025 | -0.108 | 0.009 |
| CBX1 (UniProt P83916) | 0.073 | -0.037 | -0.026 | 0.035 | -0.018 | -0.143 | -0.01 | -0.02 | -0.043 | 0 |
| CDC37L1 (UniProt Q7L3B6) | -0.003 | 0.021 | -0.093 | -0.308 (active) | 0.002 | 0.059 | -0.058 | -0.013 | 0.005 | 0.018 |
| CCND3 (UniProt P30281) | 0.03 |  | 0.008 | 0.242 | -0.018 | -0.037 | 0.113 | -0.067 | -0.11 | 0 |
| CDKN1B (UniProt P46527) | 0.29 | 0.129 | 0.256 |  | -0.247 | 0.163 |  | -0.298 |  | 0.028 |
| CDK4 (UniProt P11802) | -0.03 | -0.028 | 0.098 |  | 0.07 | -0.039 | 0.051 | -0.057 | -0.008 | -0.07 |
| CCNT2 (UniProt O60583) | -0.016 | -0.372 |  | 0.157 |  |  | -0.112 | 0.04 | 0.119 |  |
| C22orf39 (UniProt Q6P5X5) | 0.076 | -0.028 | 0.013 | -0.013 | 0.129 |  |  | 0.056 |  |  |
| CCNC (UniProt P24863) | 0.057 | -0.057 | 0.6 (active) |  | 0.008 | -0.047 |  | -0.028 |  | 0.001 |
| CHAF1A (UniProt Q13111) | 0.008 | 0.004 | 0.041 |  | 0.133 |  | 0.198 | -0.125 | 0.094 |  |
